According to PubChem BioAssay (Tox21):
Results filed as inconclusive are left out. Activity calls are given as the source filed them. Unless noted, the call rests on the fitted dose curve; in most records, active means well fitted curve in the direction sought with a large enough effect in the repeat runs; inconclusive means weak or mixed curves; inactive means no such curve, though single readings can be large; an effect the other way counts as inactive or inconclusive.

Key:
[1] = qHTS assay for small molecule agonists of the p53 signaling pathway (AID 651631; calls by dose curve; further: nearly all actives have a fitted effect of over 15% in size)
How it was run: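 HCT-116 cells carrying a beta-lactamase reporter under p53 response elements were dosed with compound for 16 h at 37 °C. LiveBLAzer B/G FRET substrate was then added for 2 h at room temperature, and fluorescence intensity was read to detect pathway agonism.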

[2] = qHTS assay for small molecules that induce genotoxicity in human embryonic kidney cells expressing luciferase-tagged ATAD5 (AID 651632); further: nearly all actives have a fitted effect of over 15% in size
How it was run: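 Luminescence read-out: after 16 hr compound exposure at 37C, ATAD5-luciferase HEK293T cells received Amplite, 30 min RT, then CCD imaging. A rise in signal marks genotoxic stress.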

[3] = qHTS assay for small molecule agonists of the p53 signaling pathway - cell viability (AID 651633; calls by dose curve;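 further: p53RE-bla HCT reporter cells with a stable beta-lactamase p53 reporter; series mostly up to about 83 µM; nearly all actives have a fitted effect of over 30% in size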)
How it was run: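 p53RE-bla cells, seeded at 4,000 per well and rested 5 h at 37 C/5% CO2, received compounds in DMSO for 16 h at 37 C. CellTiter-Glo was then added, and luminescence was read after 30 min at room temperature to gauge cytotoxicity.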

[4] = qHTS assay for small molecules that induce genotoxicity in human embryonic kidney cells expressing luciferase-tagged ATAD5 - cell viability (AID 651634; calls by dose curve; further: nearly all actives have a fitted effect of over 25% in size)
How it was run: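 HEK293T ATAD5-luc cells, 2,000/well; compound 15.5 hr, 37C/5% CO2; CellTiter-Fluor 30 min, 37C; fluorescence read.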

[5] = qHTS assay for small molecule disruptors of the mitochondrial membrane potential - cell viability (AID 720634; calls by dose curve;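 further: human HepG2 liver cancer cells; series mostly up to about 83 µM; nearly all actives have a fitted effect of over 20% in size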)
How it was run: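 Luminescence from CellTiter-Glo (ATP content) gave viability in HepG2 cells, read in the same wells as the MMP dye assay after 1 hr compound exposure at 37 C.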

[6] = qHTS assay for small molecule disruptors of the mitochondrial membrane potential (AID 720635)
How it was run: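 HepG2 cells (2,000/well) attached overnight at 37C, then took compound for 1 hr at 37C, 5% CO2. Mito-MPS dye was added for 30 min; fluorescence was read at 490/535 nm (monomers) and 540/590 nm (aggregates).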

[7] = qHTS assay to test for compound auto fluorescence at 590 nm (red) in HepG2 cells (AID 720674)
How it was run: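 Compound auto-fluorescence is scored relative to Rose Bengal sodium, measured at 540/590 nm in live HepG2 cultures after 1 hr compound contact (37 C, 5% CO2).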

[8] = qHTS assay to test for compound auto fluorescence at 460 nm (blue) in HEK293 cells (AID 720678)
How it was run: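 HEK293 cells (2,000/well, medium with 10% dialyzed FBS) attached 4-5 hr, then exposed to compound overnight at 37C, 5% CO2. Blue fluorescence read at 405/460 nm, with triamterene as reference fluorophore.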

[9] = qHTS assay to test for compound auto fluorescence at 590 nm (red) in HEK293 cells (AID 720679)
How it was run: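 HEK293 cells (2,000/well, 10% dialyzed FBS) attached 4-5 hr, then dosed with compound or DMSO and incubated overnight at 37C, 5% CO2. Red fluorescence read at 540/590 nm, Rose Bengal sodium as reference fluorophore.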

[10] = qHTS assay to test for compound auto fluorescence at 535 nm (green) in HEK293 cells (AID 720680)
[11] = qHTS assay to test for compound auto fluorescence at 460 nm (blue) in HEK293 cell free culture (AID 720681)
How it was run: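 Test compounds were pinned into cell-free culture medium (DMEM with 10% FBS) and fluorescence was read directly at Ex/Em 405/460 nm. Signals were expressed as fluorescence equivalents of triamterene, with DMSO vehicle as control.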

[12] = qHTS assay to test for compound auto fluorescence at 535 nm (green) in HEK293 cell free culture (AID 720682)
How it was run: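 Green-label autofluorescence (485 nm excitation, 535 nm emission) measured on compound added to cell-free culture medium (DMEM, 10% FBS). Output is expressed relative to fluorescein.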

[13] = qHTS assay to test for compound auto fluorescence at 590 nm (red) in HEK293 cell free culture (AID 720683)
How it was run: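 Tox21 10K library compounds were pinned into cell-free DMEM with 10% FBS and fluorescence was read at excitation 540 nm. Activity is expressed as Rose Bengal sodium equivalency.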

[14] = qHTS assay to test for compound auto fluorescence at 590 nm (red) in HepG2 cell free culture (AID 720684)
How it was run: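 Ex 540 / Em 590 nm read of compound in cell-free MEM (10% FBS). Rose Bengal sodium reference.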

[15] = biological target: Glucocorticoid receptor (Homo sapiens) (UniProt P04150); assay: qHTS assay to identify small molecule agonists of the glucocorticoid receptor (GR) signaling pathway (AID 720691; active means well fitted activation curve with a large enough effect in the signal ratio in the repeat runs, not every such curve was filed as active; the % refers to the signal ratio)
How it was run: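 HeLa GR-bla reporter line; cells pre-incubated 4 h, compound in DMSO 18 h at 37 C; LiveBLAzer B/G FRET substrate 2 h RT; fluorescence intensity read-out.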

[16] = biological target: Glucocorticoid receptor (Homo sapiens) (UniProt P04150); assay: qHTS assay to identify small molecule antagonists of the glucocorticoid receptor (GR) signaling pathway (AID 720692; active means well fitted inhibition curve with a large enough effect in the signal ratio in the repeat runs, not every such curve was filed as active; the % refers to the signal ratio)
How it was run: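 Read-out: beta-lactamase FRET substrate fluorescence, 2 h at room temperature, in HeLa cells stably carrying a GRE-driven bla reporter. Compounds were co-incubated with 5 nM dexamethasone agonist (final) for 18 h at 37 C.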

[17] = qHTS assay to test for compound auto fluorescence at 535 nm (green) in HepG2 cell free culture (AID 720686)
[18] = qHTS assay to test for compound auto fluorescence at 460 nm (blue) in HepG2 cells (AID 720687)
How it was run: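 Cells (2,000/well in MEM with 10% FBS) attached overnight at 37 C, then were exposed to compound or DMSO for 1 hr at 37 C, 5% CO2. Fluorescence read at Ex/Em 405/460 nm, expressed as triamterene-equivalent signal.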

[19] = qHTS assay to test for compound auto fluorescence at 535 nm (green) in HepG2 cells (AID 720675)
[20] = qHTS assay to test for compound auto fluorescence at 460 nm (blue) in HepG2 cell free culture (AID 720685)
How it was run: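 Cell-free plates of MEM plus 10% FBS received 23 nL compound or DMSO vehicle; blue-channel (405/460 nm) intensity scored against triamterene as reference fluorophore.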

Measured: Potency

Chain of Glucocorticoid receptor (Homo sapiens) (P04150 whole entry, looked up): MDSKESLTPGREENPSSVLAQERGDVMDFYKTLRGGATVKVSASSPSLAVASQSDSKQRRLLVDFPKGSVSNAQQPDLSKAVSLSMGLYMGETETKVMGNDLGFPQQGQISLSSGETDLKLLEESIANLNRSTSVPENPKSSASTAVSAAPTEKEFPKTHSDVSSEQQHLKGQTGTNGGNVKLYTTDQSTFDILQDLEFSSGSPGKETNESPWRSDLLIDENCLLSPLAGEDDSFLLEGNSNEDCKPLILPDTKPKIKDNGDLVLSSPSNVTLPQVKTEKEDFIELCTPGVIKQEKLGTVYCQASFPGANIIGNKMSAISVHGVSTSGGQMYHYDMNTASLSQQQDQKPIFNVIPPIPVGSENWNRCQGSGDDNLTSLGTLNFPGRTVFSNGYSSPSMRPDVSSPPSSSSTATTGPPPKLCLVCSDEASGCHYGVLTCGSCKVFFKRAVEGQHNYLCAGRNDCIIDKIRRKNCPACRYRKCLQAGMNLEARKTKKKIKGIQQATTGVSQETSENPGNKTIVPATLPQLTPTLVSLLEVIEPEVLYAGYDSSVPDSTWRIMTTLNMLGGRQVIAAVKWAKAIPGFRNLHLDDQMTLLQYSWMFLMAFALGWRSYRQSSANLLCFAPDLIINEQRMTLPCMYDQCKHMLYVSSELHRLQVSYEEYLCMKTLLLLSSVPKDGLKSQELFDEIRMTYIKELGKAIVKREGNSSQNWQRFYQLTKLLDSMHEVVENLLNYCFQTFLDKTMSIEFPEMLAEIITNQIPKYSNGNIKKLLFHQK

CSc1ccc(Cl)cc1
not listed: [17] | [18] | [19] | [20]
inactive: all other assays above

CCOCC(=O)O
not listed: [19] | [20]
inactive: all other assays above

C=CCc1ccc(OC)c(OC)c1
not listed: [6] | [12] | [13] | [17]
inactive: all other assays above

CCCOC(=O)c1ccccc1
not listed: [12] | [18] | [19]
inactive: all other assays above

O=C1CCCC1
not listed: [11] | [12] | [13] | [17] | [20]
inactive: all other assays above

CCOC(=O)c1ccc(N)cc1
not listed: [19] | [20]
inactive: all other assays above

O=C(O)CCCCCCCCC(=O)O
not listed: [15] | [16] | [18] | [19]
inactive: all other assays above

CCCCCCCCCCCC(=O)OC
not listed: [13] | [19] | [20]
inactive: all other assays above

Cc1ccc2ncccc2c1
not listed: [11] | [12] | [13] | [17] | [19]
inactive: all other assays above

C=C(C)C(=O)OCC(C)C
not listed: [11] | [15] | [16] | [18] | [19]
inactive: all other assays above

CCOC(=O)n1ccn(C)c1=S
not listed: [11] | [12] | [19]
inactive: all other assays above

CC(CCl)OP(=O)(OC(C)CCl)OC(C)CCl (centres undefined)
not listed: [16] | [19]
inactive: all other assays above

C=CCCCCCCCCC(=O)O
not listed: [6] | [11] | [12] | [18]
inactive: all other assays above

CC(C)CCCCCCCOC(=O)CCCCC(=O)OCCCCCCCC(C)C
not listed: [6] | [11] | [17]
inactive: all other assays above

COC(=O)c1cccnc1
not listed: [12] | [18] | [19] | [20]
inactive: all other assays above

O=C(OCC1CCC2OC2C1)C1CCC2OC2C1 (centres undefined)
not listed: [19]
inactive: all other assays above

CC(C)=CCl
not listed: [6] | [11] | [18] | [19]
inactive: all other assays above

C=Cc1ccc(C)cc1
not listed: [12] | [18] | [19]
inactive: all other assays above
